The supplement of paper PMC3334620
Over roughly 33,000 sequences, “E-score (-0.5 to 0.5)” has its median near -0.0059; the highest 2% begin near 0.26. Only a selection was taken, and the highest values are over-represented in it overall.

Target: T1, Cin5 (UniProt P40917)
T1 sequence: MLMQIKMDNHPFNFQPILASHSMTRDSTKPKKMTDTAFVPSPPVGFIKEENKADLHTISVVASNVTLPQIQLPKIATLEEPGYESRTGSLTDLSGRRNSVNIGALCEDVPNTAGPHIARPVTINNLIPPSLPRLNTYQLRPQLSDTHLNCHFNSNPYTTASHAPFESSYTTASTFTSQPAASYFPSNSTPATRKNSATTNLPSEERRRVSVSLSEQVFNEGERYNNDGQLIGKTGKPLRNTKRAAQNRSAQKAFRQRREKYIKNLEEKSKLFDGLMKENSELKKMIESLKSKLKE
Test: PBM E-score (8-mer binding enrichment) (E-score (-0.5 to 0.5)); higher = stronger / more preferred TF binding
Details: protein concentration: 100 nM; construct: GST-full length
Method in brief: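 Yeast transcription factors carrying a GST tag, as full-length proteins or DNA-binding domains, were produced by PURExpress in vitro transcription/translation. About 100-200 nM protein was applied to universal all-10-mer Agilent arrays, double-stranded by primer extension on fresh or once-stripped slides. Bound protein was detected with fluorescent anti-GST, and scans were normalised with masliner. The Universal PBM Analysis Suite gave each ungapped eight-base word, pooled with its reverse complement, an E-score, a modified Wilcoxon-Mann-Whitney statistic.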

Sequence	PBM E-score
TGATGGCA	-0.112
TACGTATA	0.167
CCACAGAC	-0.0305
GTTGTCTA	0.114
ACTCATCT	0.156
ACGAAGAG	-0.0165
CAGTATCA	0.0369
AACTATAT	0.294
CCCTAATC	0.0683
AAACGTAA	0.234
GGCGGCAA	-0.184
ATAGTAGA	0.139
GTCTAGCA	-0.0616
GGTTACAA	0.0628
AGTAAGCG	0.354
TTCTCCAA	-0.0656
AGGCAGAC	-0.247
GTAATCAC	0.321
CATGTAAG	0.13
GCTCAAAA	-0.00649
GTAATTTA	0.27
AATATGAC	0.163
ATTAAATA	0.274
ACGATTAC	0.295
CGGCAGTC	0.0575

Sequence	PBM E-score
ACCTAGAC	-0.126
ATGTATCG	0.232
GATTAGTA	0.254
GTACTCTA	-0.0538
ATGCGCAC	0.0881
CAACGACC	-0.0159
CAGTAACC	-0.021
CTGCTGTC	-0.0623
CCAGTTAA	0.134
CATAGTAC	0.0648
GGGGATTA	0.253
ACCTAATC	0.311
CTAGATAA	0.0277
AGTTGTTG	0.0199
GAGCTTAC	0.191
CGAAATGA	0.19
CCGGGTCG	-0.131
TCCACTAA	0.0246
AATTAATG	0.221
AGGTAAGC	0.321
AATATATA	0.18
TCAATGAA	0.159
AAATATTC	0.183
CGGAGGAG	-0.182
AAATATGA	0.245

Sequence	PBM E-score
CAACCGCG	0.269
AATGCGGT	-0.0647
TAAAGATA	0.171
ATTTATAC	0.253
ATGCTTCA	0.0559
CAATATTA	0.275
GAGATCTC	-0.0335
GTCCGTTA	0.12
CATATTAA	0.275
GTTCGTAA	0.153
CTGCCCGA	-0.00627
ATAGGCCG	-0.185
ATTTTACC	0.237
ACTAAAGA	-0.0785
ACTAAACA	0.258
GCGCGGCC	-0.0214
GCGCATAA	0.187
GAATGTAA	0.241
AGCTGTAG	0.139
CTATAAAA	-0.0202
TAAGGCAA	0.0779
GGCGGGTA	-0.194
GAAATGTA	0.143
ACTAATAC	0.26
AATAACAC	0.247

Sequence	PBM E-score
TAAAAATA	0.152
ATTCATTG	0.116
ACGTCAGC	0.394
GTTAGTTA	0.225
ATAAGAAA	0.156
CCGCCACG	-0.222
CATGTTGC	-0.00801
GTAAGCAC	0.319
CAATACAG	0.0431
ATCAATTC	0.044
AATCATAT	0.193
CTAATCAC	0.248
ATTAGATA	0.301
CTATATAC	0.313
AAGGGTGA	-0.0502
ACAATAAT	0.267
ATCGCTTA	0.0758
CCTGATTA	0.252
CCCTATGC	0.0135
CTCTTATC	0.192
GCATAAGC	0.276
TAGATCGA	0.0888
CAATACTA	0.0648
CCCATTCA	0.214
CGAAGTAG	0.00111

Sequence	PBM E-score
AGTATATC	0.126
GCAATGCA	-0.053
ATGTACAT	0.205
AAGCAAGC	0.0852
GACTGCCC	-0.188
AACATGTG	0.257
AAATATAT	0.295
ATGATAAG	0.204
AGCGGTAT	0.158
CTACAAAC	0.043
CGTAAGGC	-0.0166
ACACGTAC	-0.0415
TGCCCTAA	-0.0446
GCCTAAGC	-0.181
AAGCCGCG	-0.0409
GGACATCA	0.0421
CCCAGAAG	-0.167
AACCGTGA	-0.0786
ATATATGG	0.24
CCAAAGAC	-0.185
GATTCTCC	-0.134
AAGTTGTC	0.127
CAGGAGCG	-0.0881
AGAGGAGC	-0.233
CGGTACTC	-0.161

Sequence	PBM E-score
AAGTTGCC	-0.0351
GACCAGTC	-0.195
TCCATTCA	0.0889
GTATATAC	0.104
TATAGCAA	0.134
ACAATCGA	0.0876
ATTATCTA	0.315
AAATCCAC	0.0254
AATCGATA	0.247
CGGAACGC	0.0289
GTGCAGGA	-0.0289
GAAACGCC	0.114
TGCTGCCA	-0.0641
AAAAAACA	0.284
CACGGGAC	-0.118
ATTAGTTA	0.315
AGTAATAA	0.193
AGCTTCGG	-0.187
AGTGGTCC	-0.116
GGGTCCAA	-0.0685
AATTAGTC	0.26
CGCGAATC	0.0184
GAGCTTTA	-0.0441
CGACATAG	0.00383
CCGCTTAG	-0.0568

Sequence	PBM E-score
AAGCTTGC	-0.0817
GTTAGTCA	0.0867
AATTAGAC	0.0847
ATGCTTAA	0.146
GTTAACAA	0.17
AGAGCCTG	-0.163
ATACAATA	0.278
ACTACCAG	-0.086
AAGTTGTG	0.265
GCGTGGAA	0.106
AGTATAAG	0.239
AAACTCAT	0.205
AGATGTAA	0.169
CCTAACCC	-0.302
GCCTCCTA	-0.264
CGAGTAGA	-0.139
ACAATACC	0.278
ATTGCGTA	0.287
AACAGTCA	-0.041
ACTGATAC	-0.00272
ATACCTAA	0.286
CGTGTAAA	-0.142
AAGTAATA	0.247
AGCTGCTA	-0.0218
GAGGGCCC	-0.254

Sequence	PBM E-score
AAACAAAA	0.137
ATGTATTG	0.304
ATATGATC	0.258
TGACATCA	0.356
ATAATTTG	0.208
TTCCTAAA	-0.157
ACGGCGTC	-0.0496
CCGTTGGC	-0.124
CTTATTCC	0.117
AGCGATTA	0.127
CTATACAA	0.00862
ACCACAGT	0.181
AATAAGCG	0.109
CAAGGTGA	-0.0314
CATATAAG	0.0464
TCACCAGA	-0.144
AAATAATC	0.17
GTATTACA	0.34
GTAGATAA	0.28
ACAAGACT	-0.039
CCATAAGA	0.118
ACTGTCGG	-0.186
ACATATTA	0.266
ACTATTTC	0.228
GGTCCTAA	-0.143

Sequence	PBM E-score
CAGAGCAC	-0.123
CAATCTGC	-0.0434
TACTCCTA	0.066
ATTCCACA	0.266
ATATAAGA	0.301
GATTATTA	0.316
AAGATATG	0.268
CTTACTAC	0.202
AAATGTAT	0.276
ACTTGTAC	0.00779
CACCACGG	-0.325
CTTATGTC	0.219
GCATAAGA	0.0468
GCCAAGGA	-0.199
ACTATCTC	0.121
CGGGCCTC	0.0182
CGAACGCG	0.00852
GCACTTAC	0.112
GAGCGAGA	0.166
CGGTAATA	0.181
AAGCTTAG	0.306
CGTTGCGA	-0.0384
AATCAGTC	0.0788
ATTAATAC	0.27
CACTATCG	0.0597

Sequence	PBM E-score
CTTAATGA	0.0487
GTCAGCAA	0.267
ATAGTTTA	0.0429
ATGATGTC	0.233
CACTGGGC	-0.14
AGCTCTCC	-0.174
ACATAAGG	0.194
GCGCACGC	-0.12
CGGAACAC	0.177
CCCCATCC	0.00185
AAATTCAT	0.0992
AACCCCTT	-0.0504
ATAATCTA	0.242
AAACATGT	0.261
GCTACGGA	-0.165
AAGCAGAA	0.261
ATTATGTA	0.42
ATCCGTTA	0.29
ATTGTGAC	0.0953
TAATCCAA	0.283
TATATTAA	0.287
ATAGGGCA	-0.0914
AACAAGTA	0.0249
AACATGTC	0.0503
CGCTTTTC	-0.0646

Sequence	PBM E-score
AGACTGCT	-0.00887
AATTAGAG	0.146
ATGTAATC	0.383
GAGGCGAC	-0.213
CCTTACTA	0.0454
CCATATGA	-0.0136
CTAAAGTA	-0.0582
ATTACATC	0.31
TAAGAAGA	0.122
ACCATTGC	0.0233
ATTACCAA	0.27
ATTATTAA	0.316
GTGTATTA	0.273
ACTATTAC	0.224
GTATAATA	0.253
ATAACGAC	0.238
CTAATCGA	0.202
ACCCCGAT	0.155
ACTACGTG	-0.223
ACTTACTA	0.108
CTGCAGTC	-0.165
CTGGGTTA	-0.0908
CTCGAGAA	-0.0673
CTGACGTC	0.035
ACAGACAA	0.28

Sequence	PBM E-score
AAAGGGCA	-0.174
CATGCTTC	0.0417
GCAATCGA	0.0191
ACTTTTCT	0.0353
AAACAATG	0.196
ACTTATCA	0.0834
ACTACATA	0.207
CTTATTAC	0.236
CCCGTTCA	-0.0227
AGATTACA	0.286
AGAAGATA	0.188
CATCGATA	0.258
ACAATAAC	0.143
AGATTCTC	0.0336
CTATCTCA	-0.00021
AGGAATAG	0.0234
AGCTTCCT	0.00798
CTATCGAA	0.0827
CGGAATCA	0.27
CTGATTTC	-0.00928
ACCAGGGG	-0.265
ACCATACC	-0.0386
GATTACAC	0.233
GCGTAACC	0.0286
GCGAATTA	0.266

Sequence	PBM E-score
AATTTAGA	0.0855
ACGGAAAT	0.305
CTAGTCAG	-0.0157
GAATATTC	0.265
CTCACGCA	0.274
AAAGTGAT	-0.00439
AACGCTAT	0.0739
ATAATAAA	0.24
CGTGATTC	-0.0445
GAATATTA	0.274
GGACCTAA	-0.0416
ACGTCTCA	0.124
ATGCTTGA	0.133
TCTGGGCA	-0.124
ATGGGACA	0.0583
AGTTTGAA	0.0821
ATGATTTA	0.268
ACCTTAGA	0.0107
CTCGCTTA	0.346
AGTATGTG	0.14
ATTGCGTC	0.128
ATAGATTG	0.224
GATAATCA	0.159
ATGCATTA	0.341
ATAATTAG	0.241

Sequence	PBM E-score
ACAACTTG	0.0528
CTTGAGCC	-0.241
CCTACAGG	-0.33
CTAAGCAG	0.042
ATTAACTC	0.17
CATCTCAC	0.0306
ATAATCGG	0.291
ACTTAGAC	0.0559
GCAATCAA	0.195
AACAAATT	0.274
CTTATCTC	0.0536
ACTTACGA	0.207
CTTACTTA	0.25
ACTTACAC	-0.04
CGTGGAAG	0.129
GAACTGGC	-0.125
GAGAACAA	0.269
CAGAACGA	0.0474
AATAAATG	0.269
AACCTAGG	-0.0368
GAGCTCCA	-0.092
